# High-throughput results as filed in PubChem BioAssay.
# An excerpt weighted towards active compounds, which were near 4.4% of everything screened.
# TRHR ag: TRH receptor (human) agonism | P34981 | TRHR cells, calcium flux fluo-8, FDSS agonist mode | activation, % at 2 µM | 360,000 tested, 0.18% active; note: 0% is about no effect
#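 Steps: seed TRHR cells overnight; add fluo-8 no-wash Ca dye, RT 30 min–1.5 h; record 10 s baseline; pin-transfer compounds; monitor fluorescence 1 cycle/s for the agonist window. Calcium increases flag candidate agonists.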
# D1 antagonist: antagonists of human D1 dopamine receptor. HEK293 TREx D1 cells, calcium flux, dopamine EC80; stronger effect = lower value. activity change, negative = inhibition, % at 10 µM. 360,000 tested, 3.2% active. AID 504652; in the data active = activity change below about -30%; note: % is set by controls: 0 for no effect and ±100 for the full control effect
# Target sequence (P21728 whole entry, looked up): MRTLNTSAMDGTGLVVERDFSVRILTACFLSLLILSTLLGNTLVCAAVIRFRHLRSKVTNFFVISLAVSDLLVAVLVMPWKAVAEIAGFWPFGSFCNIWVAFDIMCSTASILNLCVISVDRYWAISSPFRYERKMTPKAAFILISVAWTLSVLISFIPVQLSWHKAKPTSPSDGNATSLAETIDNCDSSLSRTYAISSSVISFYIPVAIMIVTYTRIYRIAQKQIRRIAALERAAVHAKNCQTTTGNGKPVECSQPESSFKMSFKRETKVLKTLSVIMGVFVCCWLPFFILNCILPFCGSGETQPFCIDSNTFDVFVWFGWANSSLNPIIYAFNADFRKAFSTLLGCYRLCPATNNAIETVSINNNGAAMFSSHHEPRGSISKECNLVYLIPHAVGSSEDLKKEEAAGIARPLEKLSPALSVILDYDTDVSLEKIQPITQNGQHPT
#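 Tetracycline-induced HEK293 Trex D1 cells, force-coupled to calcium, dye-loaded; compounds added and read 180 s, then EC80 dopamine added and calcium flux tracked kinetically another 180 s.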
# D1 ag: agonists of human D1 dopamine receptor. 360,000 tested, 1% active. P21728. HEK293 T-REx D1 cells, calcium flux, agonist mode. activation, % at 2 µM. AID 504660; note: 0% is about no effect
#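 Inducible HEK293 T-REx D1 cells, force-coupled to calcium signalling, were plated at 4000 cells/well with tetracycline and held overnight at 30 C. After no-wash calcium dye loading, compound-evoked calcium rise over 180 s flagged agonists.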
# USP1-UAF1 inh: USP1/UAF1 (human) deubiquitinase inhibition. O94782. recombinant USP1/UAF1, Ub-Rhodamine cleavage fluorescence. Potency, µM (doses to about 57.1 µM), for the others: at the top dose activity change, negative = inhibition, usual class: inhibitors. 390,000 tested, 0.23% active. AID 743255; active = well fitted inhibition curve with a large enough effect; inconclusive = small, poorly fitted or top-dose-only effect; inactive = no such curve, though single readings can be large or run the other way; note: potency is the fitted concentration of half-maximal effect; % is set by controls: 0 for no effect and ±100 for the full control effect; nearly all actives have a fitted effect of over 60% in size
#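 1 nM enzyme complex + cpd, 15 min RT; start with Ub-Rho 150nM final; kinetic fluorescence ex 480/em 540, 6 reads q60 s. Buffer 50mM HEPES pH 7.8, 0.5mM EDTA, 0.1 mg/ml BSA, 1mM TCEP, 0.01% Tween-20.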
# TRHR PAM: TRH receptor (human) allosteric enhancement | enhancement, % at 2 µM | 360,000 tested, 0.66% active | TRHR cells, fluo-8 calcium fluorescence, EC20 TRH enhancement | AID 493056; in the data active = enhancement above about 30%; note: 0% is about no effect
#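 TRHR-expressing cells loaded with fluo-8 calcium dye were read kinetically (ex 480/em 530) during compound addition, then stimulated with an EC20 of TRH (10 nM final). Enhancement of the Gq-mediated intracellular calcium response was scored.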
# D1 potentiator: enhances dopamine response at the human D1 receptor. 360,000 tested, 0.036% active. P21728. potentiation, % at 10 µM. HEK293 TREx D1 cells, calcium flux, dopamine EC20 potentiation; in the data active = potentiation above about 30%; note: 0% is about no effect
# * = called active by the depositor; ? = inconclusive; . = no result shown; ! = repeats disagree. Cut-off read from the data, not from the text of the source, unless noted: active = activation above about 30%; inactive = the rest.
SMILES,TRHR ag,D1 antagonist,D1 ag,USP1-UAF1 inh,TRHR PAM,D1 potentiator
CC(=O)c1ccc(N(CC(=O)NC2CCCC2)C(=O)CCC(=O)Nc2cc(C)on2)cc1,1,-36*,1,-23%,-2,-7
COc1cccc(C2c3c(-c4ccccc4O)n[nH]c3C(=O)N2CCc2ccc(OC)c(OC)c2)c1 (configuration not stated),0,6,-2,?,0,0
Cc1cccc(N(C)C(=O)CCS(=O)(=O)c2ccc3c(c2)n(C)c(=O)c(=O)n3C)c1,1,-32*,-1,15%,5,-5
Cc1ccc(NC(=O)Cn2c(=O)n(-c3ccc(C)cc3)c(=O)c3ccc(C(=O)NCc4ccccc4Cl)cc32)cc1,2,13,13,-13%,3,-1
Cc1cc(=O)[nH]c2nnc(SCC(=O)Nc3ccc(OC(F)(F)F)cc3)n12,0,.,-2,-21%,2,1
Cc1cc2oc(C(=O)Nc3cccc(-c4nc5ccccc5o4)c3)c(C)c2cc1Cl,-1,-5,3,-26%,33*,0
Cc1nc(CSc2nsc(/C=C/N(C)C)c2C#N)cs1,23,-10,31*,?,-4,-8
Cc1ccc(OCCCn2ccnc2)c(Br)c1,0,-68*,5,7%,7,-7
Cc1ccc(C(C)C)c(OCc2nn(CC(=O)c3ccc(OC(F)F)cc3)c3[n+]2CCCCC3)c1,-1,-12,91*,?,-6,-6
c1cc(C2CCN(Cc3nc(-c4ccc5c(c4)OCO5)no3)CC2)ccn1,1,-15,4,-17%,35*,-4
Cc1nc(N2CCOCC2)c2c(C(=O)N3CCN(c4cc(Cl)ccc4C)CC3)c(C)oc2n1,-1,-6,3,-22%,17,-9
COc1ccc(C2=NS(=O)(=O)N(C)C(C(=O)Nc3ccc(OC(F)(F)F)cc3)=C2)cc1,1,-37*,4,-16%,0,-2
CCOc1ccc(CNCCNC(=O)c2nonc2N)cc1,0,-11,2,-23%,-4,0
O=C(COc1ncnc2cc(Cl)ccc12)c1ccccc1,0,-13,2,-22%,8,1
COc1ccc(CC(=O)Oc2ccc(C)cc2Br)cc1OC,0,-32*,12,-12%,-7,-4
O=Nc1c(-c2c(O)[nH]c3cc(Br)ccc23)[nH]c2ccccc12,4,-57*,9,-28%,-9,-9
CN1CCN(C(=O)Nc2ccccc2)CC1,1,5,2,-9%,-2,-1
Cc1c(-c2cccc(NC(=O)c3ccc(F)c(F)c3)c2)nc2ncccn12,0,-36*,0,14%,0,-2
CCOC(=O)c1c(NC(=O)c2cc(-c3ccccc3)on2)sc2c1CCCC2,0,19,3,-5%,19,1
COc1cccc(NC(=O)c2ccc3c(=O)n4nc(Nc5ccccc5OC)sc4nc3c2)c1,1,-6,3,-24%,7,-2
Fc1ccc([C@@H]2CCNC[C@H]2COc2ccc3c(c2)OCO3)cc1,2,-37*,59*,-21%,0,0
CCN1CCN(C(=O)Cn2ncc3c4ccccc4n(Cc4c(C)cc(C)cc4C)c3c2=O)CC1,1,10,4,-22%,9,-1
Cc1cccc(C)c1Nc1c(-c2ccc(Cl)s2)nc2ncccn12,3,6,9,?,8,0
Cc1ccnc(SCC(=O)Nc2sc3c(c2C#N)CCCC3)n1,0,-33*,16,-20%,4,-7
CC1=C(C(=O)NCc2ccccc2F)C2(CCCCC2)OC1=O,0,-9,-1,-9%,0,-1
SMILES,TRHR ag,D1 antagonist,D1 ag,USP1-UAF1 inh,TRHR PAM,D1 potentiator
CCOC(=O)c1ccc(Nc2nnc(C(C)(C)C)c(=O)[nH]2)cc1,0,-56*,18,-14%,-10,-9
COc1ccc(-c2nnc(SCC(=O)NCc3cccs3)n2CC(C)C)cc1,0,-4,1,5%,-2,0
O=C(CSc1nccc(=O)[nH]1)NCc1ccc2c(c1)OCO2,0,-35*,2,-7%,3,2
CCOc1ccc(NC(=O)Cc2coc3ccc(C)cc23)cc1,-2,-19,22,-23%,4,-2
CCCCc1ccc(Nc2cc(C)nc(-n3nc(C)cc3C)n2)cc1,0,-2,0,?,11,3
COc1cccc(OCCSc2nc3ccccc3n2CC(=O)N2CCCCC2)c1,-1,9,5,-23%,-1,-2
COc1ccc(CNC(=O)Cn2ncc3c(=O)oc4ccc(C)cc4c32)c(OC)c1,-2,7,2,-8%,1,0
COc1ccc(NC(=O)c2oc3ccc(S(=O)(=O)N4CCC5(CC4)OCCO5)cc3c2C)cc1Cl,1,-28,-2,-23%,7,-3
CC(C)(C)C(=O)NC(=S)NNC(=O)C(c1ccccc1)c1ccccc1,99*,24,350*,-8%,1,34*
O=c1[nH]c(Nc2ccccc2Cl)cc2ccccc12,.,.,.,14µM*,.,.
CCc1cccc(C)c1NC(=O)C1CC(=O)N(C2CCCC2)C1 (configuration not stated),0,-46*,2,-12%,4,0
Cc1ccc(NC(=O)C2CCN(S(=O)(=O)c3cccs3)CC2)cc1,0,-37*!,22,-12%,-1,-11
COc1cccc(NC(=O)Nc2ccc3snnc3c2)c1,1,-19,37*,-31%,-3,-3
CC1CCN(S(=O)(=O)c2ccc3c(c2)N(CC(=O)NCC(C)c2ccccc2)C(=O)CO3)CC1 (configuration not stated),-1,5,4,-19%,4,0
C=CCNc1nc(Nc2ccc([N+](=O)[O-])cc2)nc(OCC)n1,0,-55*,3,-19%,1,-9
